We go through 40 molecules from PubChem BioAssay (NCATS).

Structures are written as SMILES. Records with an inconclusive call do not appear. Unmarked numbers belong to inactive results. The call rests on the fitted dose curve; in most records, active means well fitted inhibition curve with a large enough effect; inconclusive means small, poorly fitted or top-dose-only effect; inactive means flat fitted curve, though single readings scatter.
On the % scale 0 is the no-effect control and ±100 the full control effect.

Sequence of Ubiquitin carboxyl-terminal hydrolase 1 (Homo sapiens) (O94782 whole entry, looked up): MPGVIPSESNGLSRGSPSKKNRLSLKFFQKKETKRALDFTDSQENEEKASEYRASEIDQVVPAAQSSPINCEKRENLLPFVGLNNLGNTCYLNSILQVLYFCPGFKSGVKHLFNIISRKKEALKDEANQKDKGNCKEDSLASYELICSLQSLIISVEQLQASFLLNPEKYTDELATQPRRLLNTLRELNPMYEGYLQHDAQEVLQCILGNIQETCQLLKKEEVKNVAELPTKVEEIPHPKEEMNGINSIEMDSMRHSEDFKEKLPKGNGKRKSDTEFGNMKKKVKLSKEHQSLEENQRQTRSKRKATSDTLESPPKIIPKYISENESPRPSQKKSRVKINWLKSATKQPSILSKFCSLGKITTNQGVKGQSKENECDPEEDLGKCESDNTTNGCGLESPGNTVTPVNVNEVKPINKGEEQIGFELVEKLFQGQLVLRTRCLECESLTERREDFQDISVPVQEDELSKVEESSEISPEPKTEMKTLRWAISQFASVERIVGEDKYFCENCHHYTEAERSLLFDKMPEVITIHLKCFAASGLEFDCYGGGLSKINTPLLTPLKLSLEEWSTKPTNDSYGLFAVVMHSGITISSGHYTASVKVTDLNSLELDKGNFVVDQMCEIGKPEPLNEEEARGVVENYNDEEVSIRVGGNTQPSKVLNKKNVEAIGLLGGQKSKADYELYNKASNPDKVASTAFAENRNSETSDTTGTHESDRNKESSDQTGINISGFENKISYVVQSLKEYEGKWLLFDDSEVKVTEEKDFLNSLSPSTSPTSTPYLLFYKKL

This test concerns the target Ubiquitin carboxyl-terminal hydrolase 1 (Homo sapiens) (UniProt O94782). In words: Inhibitors of USP1/UAF1: Pilot qHTS (AID 504865).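 Further: rhodamine fluorescence freed from ubiquitin-rhodamine substrate followed over time; top concentration of the series differs between compounds; nearly all actives have a fitted effect of over 35% in size.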 Particulars: purified USP1/UAF1, Ub-rhodamine cleavage fluorescence; series mostly up to 114 µM; activity change, negative = inhibition: at the top concentration. The gist of the method: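 USP1/UAF1 complex at 1 nM preincubated 15 min at room temperature with compound, then Ub-Rho substrate added at 150 nM final. Fluorescence (480/540 nm) read kinetically in 50 mM HEPES pH 7.8, 0.5 mM EDTA, 1 mM TCEP, 0.1 mg/ml BSA, 0.01% Tween-20.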
On to `CC(C)(C#N)O[C@H]1OC(CO)C(O)C(O)C1O` (stereo not given in full), for which the “activity change, negative = inhibition” value is -10.4%.
Take `CC1CC2CC(=O)C3CCCN4CCCC2[C@]34C1` (stereo not given in full): the “activity change, negative = inhibition” value was -8.19%.
Turning to `CC1CC[C@]2(NC1)OC1CC3C4CC=C5CC(O)CC[C@@]5(C)C4CC[C@]3(C)C1C2C` (stereo not given in full), the “activity change, negative = inhibition” value was -7.71%.
Regarding `CNC(=O)Oc1cccc2c1OC(C)(C)C2`, the “activity change, negative = inhibition” value is -7.36%.
Turning to `NC(CO)Cc1ccccc1` (stereo not given), the “activity change, negative = inhibition” value was -6.77%.
For the molecule `O=C(O)c1nn(Cc2ccc(Cl)c(Cl)c2)c2ccccc12`, the “activity change, negative = inhibition” value was -1.21%.
As to `CNc1ccccc1C(=O)O`, the “activity change, negative = inhibition” value is -12.2%.
For `CC(N)C(O)c1ccc(O)c(O)c1` (stereo not given), the “activity change, negative = inhibition” value was -8.94%.
For the molecule `C[C@@]12CC(c3ccoc3)OC(=O)C1CC[C@@]1(C)C2C2C=C[C@@]1(O)C(=O)O2` (stereo not given in full), the “activity change, negative = inhibition” value was -12.8%.
Then `CC(=O)OC1C(=O)[C@]2(C)C(O)CC3OC[C@]3(OC(C)=O)C2[C@@H](OC(=O)c2ccccc2)[C@]2(O)CC(O)C(C)=C1C2(C)C` (stereo not given in full), with -6.48%.
Turning to `Cc1c(O)c(O)cc2c1CC=C1[C@]3(C)CC[C@]4(C)CC[C@@](C)(C(=O)O)CC4[C@]3(C)CC[C@]12C` (stereo not given in full), the “activity change, negative = inhibition” value is -12.3%.
Regarding `N#C/C(=C\c1cccc(O)c1)C(=O)O`, the “activity change, negative = inhibition” value was -13.8%.
As for `CC(=O)C1CCC2C3CCC4CC(O)CCC4(C)C3CC(O)C12C` (stereo not given), the “activity change, negative = inhibition” value is -12.3%.
As to `COc1cc2c(cc1OC)[C@@H]1C(=O)c3ccc(O)c(CC=C(C)C)c3OC1CO2` (stereo not given in full), the “activity change, negative = inhibition” value was -7.2%.
Turning to `C[C@@]12CCC3C(CC[C@@H]4CC(O)CC[C@@]34C)C1CCC2O` (stereo not given in full), the “activity change, negative = inhibition” value was -8.11%.
Turning to `CCC(C)C(=O)OC1C(O)C2C(CN3CC(C)CCC3[C@]2(C)O)C2C[C@]34O[C@@]5(O)C(OC(=O)C(C)(O)C(C)O)CCC3(C)C5C(OC(C)=O)C(OC(C)=O)C4[C@@]21O` (stereo not given in full), the “activity change, negative = inhibition” value was -5.71%.
In the case of `N#CC(O[C@@H]1OC(COC2OC(CO)C(O)C(O)[C@@H]2O)C(O)C(O)C1O)c1ccccc1` (stereo not given in full), the “activity change, negative = inhibition” value is -7%.
Consider `CCN1C[C@@]2(OC(=O)c3ccccc3NC(C)=O)CCC(OC)[C@@]34C5CC6C(OC)C[C@@](O)(C(CC23)[C@@H]14)C5(O)C6OC` (stereo not given in full), for which the “activity change, negative = inhibition” value is -3.14%.
With `CCOC(=O)C1C(C=C(C)C)C1(C)C` (stereo not given) the figure was -1.36%; with `FC(F)(F)c1cccc(N2CCNCC2)c1`, -6.51%.
As to `CC(N)[C@@H](O)c1ccccc1` (stereo not given in full), the “activity change, negative = inhibition” value is -7.69%.
With `CC1C(=O)OC2C(O)C34C5OC(=O)[C@@]3(OC3OC(=O)[C@H](O)[C@]34C(C(C)(C)C)C5O)[C@]12O` (stereo not given in full), the “activity change, negative = inhibition” value is -1.81%.
With `CC(=O)OC1CC[C@]2(C)C(CCC3C2CC[C@]2(C)C(C4=CC(=O)OC4)C(OC(C)=O)CC32O)C1` (stereo not given in full) the figure was -9.69%; with `C[C@]12CCC3C(C=CC4=CC(=O)CC[C@]43C)C1CC[C@]2(O)CCC(=O)O` (stereo not given in full), -4.57%; with `CC1C(=O)OC2CCN3CC=C(COC(=O)[C@](C)(O)[C@]1(C)O)C23` (stereo not given in full), -6.77%.
With `C/C=C(/C)C(=O)OC1CC[C@]2(C)C3CCC4[C@]5(O)CC(O)[C@]6(O)C(CN7CC(C)CCC7[C@]6(C)O)[C@]5(O)C[C@@]42O[C@]13O` (stereo not given in full) the figure was -1.47%.
Consider `CC1O[C@@H](OC2CC[C@@]3(C=O)C4CC[C@]5(C)C(C6=CC(=O)OC6)CC[C@@]5(O)C4CC[C@]3(O)C2)C(O)C(O)C1O` (stereo not given in full), for which the “activity change, negative = inhibition” value was -6.65%.
Regarding `COc1ccc(/C=C/c2cc(O)cc(O)c2)cc1`, the “activity change, negative = inhibition” value was -6.26%.
In the case of `CNC(Cc1c[nH]c2ccccc12)C(=O)O` (stereo not given), the “activity change, negative = inhibition” value was -8.2%.
Then `COC1C(O)C(C)O[C@H](OC2CC[C@@]3(C=O)C4CC[C@]5(C)C(C6=CC(=O)OC6)CC[C@@]5(O)C4CC[C@@H]3C2)C1O` (stereo not given in full), with -2.08%.
Turning to `O=C(NC(=O)c1ccccc1Cl)Nc1ccc(OC(F)(F)F)cc1`, the “activity change, negative = inhibition” value was -3.33%.
Regarding `CC(=O)OC1CC(OC(C)=O)[C@]2(C)C(CC(OC(C)=O)[C@]3(C)C2CC[C@@]2(C)C(c4ccoc4)C[C@H]4O[C@]432)C1(C)C` (stereo not given in full), the “activity change, negative = inhibition” value was -11.3%.
With `CCC(N)C(O)c1ccc(O)c(O)c1` (stereo not given) the figure was -6.15%; with `CC(=O)C1CC[C@H]2C3CC[C@@H]4CC(O)CC[C@@]4(C)C3CC[C@]12C` (stereo not given in full), -11.6%; with `O=C(O)CCC1NCC2CC1CN1CCCCC21` (stereo not given), 2.75%.
For `CC1(C)N([O-])[N+](=O)C1(C)Br` (stereo not given), the “activity change, negative = inhibition” value was -8.97%.
On to `COc1cc2c3cc1Oc1c(OC)c(OC)cc4c1C(Cc1cccc(c1)Oc1ccc(c(O)c1)CC3N(C)CC2)N(C)CC4` (stereo not given), for which the “activity change, negative = inhibition” value was -4.53%.
With `COC[C@]12CN(C=O)C3C4C(OC)C1[C@@]3(C1CC3(O)C(OC)C(O)C4(OC(C)=O)C1C3OC(=O)c1ccccc1)[C@@H](OC)CC2O` (stereo not given in full) the figure was -2.5%; with `COc1cc2c(c(OC)c1OC)-c1ccc(O)c(=O)cc1C(NC(C)=O)CC2` (stereo not given), -8.19%; with `CN1C2CC3CC1C(O3)C2O` (stereo not given), 2.31%.
